SW480 rerep: induces DNA re-replication in SW480 colon adenocarcinoma cells. SW480 DNA re-replication, Hoechst DNA content imaging, 48 h. hit rate 1.8% among 340,000. Potency, µM (highest dose often 46.1 µM), without a hit: at the highest dose re-replication activation, hits mostly activators. AID 624297; note: potency is the fitted concentration of half-maximal effect; % of control where 0% means no effect; nearly all actives have a fitted effect of over 55% in size
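Hoechst fluorescence of nuclei (405 nm excitation, 500-530 nm emission) measured by plate-scanning imager after 48 hr compound exposure at 37 C; re-replication scored as increased number of nuclei with elevated intensity.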
TDP1 cell CPT: growth inhibition of DT40 Tdp1-/-;hTDP1 cells with camptothecin (screen for TDP1 inhibitors) | hit rate 12% among 420,000 | Potency, µM (doses to about 46.2 µM), for the others: at the top dose activity change, negative = growth inhibition, actives largely listed as inhibitors | chicken DT40 Tdp1-/-;hTDP1 cells + 20 nM CPT, ATP luminescence, 48 h; note: potency is the fitted concentration of half-maximal effect; % is set by controls: 0 for no effect and ±100 for the full control effect; nearly all actives have a fitted effect of over 55% in size
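Cell growth measured by CellTiter-Glo luminescence after a minimum 48 h, 37 C compound exposure with 20 nM CPT in Tdp1-knockout DT40 cells stably expressing hTDP1, seeded 400/well; qHTS titration format.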
TDP1 cell noCPT: qHTS for Inhibitors of human tyrosyl-DNA phosphodiesterase 1 (TDP1): qHTS in cells in absence of CPT. AID 686978, 2013. Potency, µM (titrated, usually from 46.2 µM), inactives show at the top dose activity change, negative = growth inhibition, usual class: inhibitors. DT40 Tdp1-/- hTDP1 cells, no CPT, ATP luminescence, 48 h. hit rate 15% among 420,000; note: potency is the fitted concentration of half-maximal effect; % is set by controls: 0 for no effect and ±100 for the full control effect; nearly all actives have a fitted effect of over 55% in size
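A cellular qHTS used chicken DT40 cells lacking endogenous Tdp1 but carrying stably transfected human TDP1. Compounds were applied without camptothecin, and cell growth kinetics were judged by ATP-dependent luminescence after ≥48 hr.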
IL-1B inflam inh: blocks inflammasome-driven IL-1 beta release; THP-1 LPS/ATP IL-1B secretion, AlphaLISA, 16 h; hits give low values; activity change, % at 57.5 µM; hit rate 4.7% among 360,000; in the data active = activity change below about -50%; inconclusive = mostly about -30% to -49%; note: % is set by controls: 0 for no effect and ±100 for the full control effect
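Secreted IL-1B measured by AlphaLISA bead assay after 16 h compound exposure of THP-1 cells; compounds (final up to 57.5 uM) added 1 h before LPS (250 ng/mL) and ATP (1.25 mM) stimulation; lower signal means less secretion.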
BCR signal inh: inhibitors of chronic active B-cell receptor signaling; Potency, µM (highest dose often 46.1 µM), for the others: at the top dose activity change, negative = inhibition, actives largely listed as inhibitors; hit rate 0.05% among 340,000; ABC-DLBCL IkBa-CBG/CBR reporter, luminescence ratio, 4 h; active = well fitted inhibition curve with a large enough effect in the signal ratio, with a control signal flat, not every such curve was filed as active; inconclusive = small, poorly fitted or top-dose-only effect, or effect the other way, or a change in a side signal; the % refers to the signal ratio;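 note: potency is the fitted concentration of half-maximal effect; plate controls were basal doxycycline-induced cells for no effect and cells given 10 µM MG132 for full effect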
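TMD8 ABC-DLBCL cells carrying doxycycline-inducible green luciferase fused to IkappaBalpha plus unfused red luciferase were exposed to compounds (up to 46 uM) for 4 hrs at 37C. Activity came from the overlap-corrected green/red luminescence ratio.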
MCF10A rereplic: DNA re-replication induction in MCF 10a cells. Potency, µM (titrated, usually from 46.1 µM), without a hit: at the top dose activity, positive = re-replication, actives largely listed as activators. hit rate 2.9% among 350,000. AID 624296. MCF 10A DNA re-replication, Hoechst nuclear intensity, 48 h; note: potency is the fitted concentration of half-maximal effect; % of control where 0% means no effect; nearly all actives have a fitted effect of over 50% in size
Numbers without * were called inactive; ? = inconclusive; . = no result shown; [ ] = dose if it differs, or a comment. This is a sample that favours compounds with a hit; in the whole collection about 19% have one here. Unless noted, calls come from the whole dose curve; as a rule, active = well fitted curve in the direction sought with a large enough effect; inconclusive = small, poorly fitted or top-dose-only effect, or another doubt; inactive = no such curve, though single readings can be large; an effect the other way counts as inactive or inconclusive.

SMILES | SW480 rerep | TDP1 cell CPT | TDP1 cell noCPT | IL-1B inflam inh | BCR signal inh | MCF10A rereplic
COc1ccc(CNC(=O)c2cccc(N3CCCS3(=O)=O)c2)cc1OC | . | 10.3µM* | 7.31µM* | . | . | .
COc1ccc(S(=O)(=O)Nc2ccc(S(=O)(=O)Nc3cc(C)nc(C)n3)cc2)cc1OC | 1.5% | 11.6% | 4.8% | 15.8 | -11.2% | -3.5%
Cc1cccc(CN2CCN(C3CN(CCc4ccccc4)S(=O)(=O)C3)CC2)c1 (stereo not drawn) | . | ? | ? | 0.0 | . | .
COc1cc(NC(=O)c2ccc(-c3ccnn3C)c3ccoc23)cc(OC)c1OC | . | ? | 20.6µM* | -6.9 | . | .
O=C(Cc1ccc(Br)cc1)N1CCN(C(=O)c2ccco2)CC1 | -1.4% | -16.2% | 1.3% | -0.5 | 1.4% | 0.6%
Cc1ccc(CN2CCOc3ccc(CN4CCC(O)(c5cccnc5)CC4)cc3C2)cc1C | . | -3.6%[9.04 µM] | 18.4µM* | . | . | .
COc1ccc(-c2oc3ccc(-c4cc(OC)c(OC)c(OC)c4)cc3c2-c2ccc(OC)cc2)cc1 | 0.8% | ? | ? | -0.9 | . | ?
Cc1ccccc1Cc1c(C)nc2nc(SCC(=O)NCCCN3CCCCC3)nn2c1C | 11.5% | -4.8% | -18.1% | -23.8 | 0.6% | ?
COc1ccc(CC(=O)NC2CC(=O)N(c3ccc4c(c3)OCCO4)C2)cc1 (stereo not drawn) | . | -4.1% | 9.5% | . | -0.8% | .
CCCN(CCC)C(=O)CC(c1ccc(F)cc1)c1ccco1 (stereo not drawn) | -2.5%[9.22 µM] | ? | 20.6µM* | ? | ? | ?
COc1cccc(C(NC(C)=O)c2nc(-c3cccc4cccnc34)cs2)c1 (stereo not drawn) | . | ? | ? | 37.6 | . | .
Cc1cccc(C)c1-n1nnnc1C1c2ccccc2C(=O)N1CCc1ccc(O)cc1 (stereo not drawn) | . | ? | ? | -8.6 | . | .
CCOC(=O)CSc1nc2ccc(NC(C)=O)cc2s1 | -0.5% | -0.9% | -16.2% | -7.2 | -3.4% | -1.5%
COc1cc2c(cc1OC)C(c1cccc(C)c1)CC(=O)N2 (stereo not drawn) | 4.11µM* | -15.5% | 0.3% | 11.8 | ? | -6.0%
COc1ccc(/C=N/NC(=O)c2cc(-c3ccccc3)nc3ccccc23)c(OC)c1 | -5.2% | 14.6µM* | ? | -23.7 | -2.7% | ?
CNC(=S)N(CCN(C)C)Cc1cc2cc3c(cc2[nH]c1=O)OCO3 | -7.3% | 4.6% | -10.4% | 13.6 | -1.7% | 2.9%
Nc1cc(N2CCCC2)c(Cl)cc1[N+](=O)[O-] | -0.6% | -12.9% | ? | -22.8 | -8.7% | 13.7%
CSc1nc2ccccc2n1CC(=O)Nc1ccc(C)c(C)c1 | 2.2% | ? | ? | -7.7 | 3.2% | 29.1%
COc1ccc(OC(=O)N2CCOCC2)cc1 | -8.4% | -0.2% | -1.5% | -5.1 | 2.2% | 1.3%
O=C(O)c1ccc(CNC(=O)C2CCN(S(=O)(=O)c3ccc4c(c3)OCCO4)CC2)cc1 | . | -2.1% | -1.8% | -7.3 | . | .
CC(C)(C)C(=O)OCc1nc(-c2ccc(F)cc2)cs1 | -7.9% | -3.3% | -0.9% | 4.3 | ? | 14.6%
OC(c1cc(C(F)(F)F)nc2c(Cl)cc(Cl)cc12)C1CCCCN1 (stereo not drawn) | ? | 18.4µM* | ? | -89.2* | ? | ?
COC(=O)C(NC(C)=O)(Nc1nc(C)cs1)C(F)(F)F (stereo not drawn) | 0.0% | -15.6% | 1.8% | -7.9 | ? | -8.5%
Cc1c(-c2ccccc2)oc2c(C(=O)N3CCN(c4ccccc4F)CC3)cccc2c1=O | -4.0% | 20.6µM* | 20.6µM* | 37.6 | -0.5% | 0.4%
COc1ccc(C2c3c(-c4ccccc4O)n[nH]c3C(=O)N2CCc2ccc(OC)c(OC)c2)cc1 (stereo not drawn) | -3.4% | 20.6µM* | 23.1µM* | -51.4* | ? | ?
SMILES | SW480 rerep | TDP1 cell CPT | TDP1 cell noCPT | IL-1B inflam inh | BCR signal inh | MCF10A rereplic
Cc1cc(=O)[nH]c(NN=Cc2cc(Br)ccc2O)n1 | ? | 2.59µM* | 2.91µM* | ? | . | ?
CCN1C(=O)[C@H]2[C@@H](c3ccc(C)cc3)N[C@]3(CCCN(Cc4cccn4C)C3=O)[C@H]2C1=O | . | -15.1% | ? | -14.4 | . | .
N#Cc1ccsc1NC(=O)COC(=O)C1=NNC(=O)CC1 | -23.1% | -4.9% | 20.4% | 41.0 | ? | 1.0%
O=C(NCc1ccc2c(c1)CCN2C(=O)c1ccccc1)c1ccc(Br)o1 | . | ? | ? | . | -7.1% | .
Cc1ccc([N+](=O)[O-])cc1S(=O)(=O)Nc1cccc(-c2ccc(N3CCOCC3)nn2)c1 | -60.8% | -14.4% | ? | 5.8 | 0.0% | -1.5%
CCOc1ccccc1NC(=O)NCc1ccccn1 | 10.0% | -13.8% | 0.9% | -13.5 | 2.9% | 3.1%
COc1ccccc1N1CCN(CC(O)c2c(C)[nH]c3ccccc23)CC1 (stereo not drawn) | ? | ? | 16.4µM* | -3.4 | ? | 18.4µM*
Cc1ccccc1NC(=O)Nc1ccccc1Br | 2.4% | 10.3µM* | ? | 9.6 | ? | -2.1%
CCc1ccc(NC(=O)CSC2=C(C#N)C(c3ccco3)C3=C(CCCC3=O)N2)cc1 (stereo not drawn) | ? | ? | ? | -90.1* | ? | 18.4µM*
Cc1ccccc1C(=O)NC1(C(F)(F)F)C(=O)Nc2c1c(=O)[nH]c(=O)n2CCc1ccccc1 (stereo not drawn) | . | -2.5% | 6.2% | . | 1.8% | .
O=C(OCc1ccccc1)N(CCCCN(CCCNCc1ccccc1)C(=O)OCc1ccccc1)CCCNCc1ccccc1 | ? | 5.17µM* | 5.17µM* | -17.1 | . | 5.8µM*
Cc1ccc(S(=O)(=O)N(C)c2ccc(OCC(=O)Nc3ccc(C(=O)N(C)C)cc3)cc2)cc1C | -7.5% | ? | 18.4µM* | 11.3 | 5.5% | 0.4%
CCOC(=O)c1c(NC(=O)c2cc(-c3ccc(O)cc3)on2)sc(C(C)=O)c1C | 6.2% | 4.61µM* | 5.8µM* | -2.1 | -0.2% | ?
COc1cc(-c2cccs2)cc(=O)c2c(C)oc(C)c12 | -3.5% | 13µM* | 23.1µM* | ? | ? | -1.1%
O=[N+]([O-])c1ccc(COc2ccc(-c3[nH]ncc3-c3ccccc3)c(O)c2)cc1 | . | ? | ? | -15.0 | ? | ?
CCOc1ccc(NC(=O)CSc2oc(-c3ccc(C)cc3)nc2S(=O)(=O)c2ccc(C)cc2)cc1 | . | 7.31µM* | 5.8µM* | . | . | .
O=C(NCc1ccccc1OC(F)(F)F)C1CCC(=O)N(Cc2ccccn2)C1 (stereo not drawn) | 20.9% | 16.4µM* | ? | 13.9 | -3.9% | 9.6%
COc1cccc(N2CCN(c3nc(C)cc(=O)[nH]3)CC2)c1 | 1.3% | 0.0% | -3.8% | 10.4 | -5.2% | -5.2%

Screens as filed in PubChem.
